Only some compounds are listed: those with a hit (about 27% of all), similar ones and a draw of the others.
CYP2C9 act = increases human cytochrome P450 2C9 activity; P11712; recombinant CYP2C9, luciferin-H conversion, luminescence; hits give high values; factor 1 = untreated enzyme, 0 = blocked; activation factor at 5 µM; hit rate 1.4% among 96,000; AID 1024;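 active means activation factor of 2 or more for CYP2C9 at a 5 µM dose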
Cav32 inh = blocks human Cav3.2 T-type calcium channel. O95180. Cav3.2-expressing cells, Fluo-4 calcium fluorescence FDSS; hits give low values. B-score at 10 µM. hit rate 4% among 100,000;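 active means single-dose well whose peak fluorescence ratio is a statistical outlier from its plate by either plate-standardised score or position-corrected B-score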
CYP2C19 activ = increases human CYP2C19 enzyme activity. 96,000 tested, under 10 active. AID 1025. P33261. recombinant CYP2C19, luciferin-H EGE luminescence; hits give high values; 0 = fully inhibited enzyme, 1 = untreated enzyme. activation factor at 5 µM;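 active means activation factor of at least 2 at 5 µM in the primary screen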
CYP2C19 inhib = human CYP2C19 inhibition. CYP2C19 Supersomes, luciferin-H EGE luminescence, 30 min. hit rate 21% among 96,000. inhibition, % at 5 µM. P33261;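 active means CYP2C19 inhibition above a set limit at 5 µM in the primary screen, cut at about 50% in these data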
CYP2C9 inhib = human CYP2C9 inhibition | CYP2C9 Supersomes, luciferin-H conversion, luminescence | P11712 | inhibition, % at 5 µM | hit rate 20% among 96,000 | AID 777;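 active means blocking of liver enzyme CYP2C9 beyond about 50% at 5 µM, limit read from the data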
Of the large screens only hits and unclear results are named; the others gave an inactive call.

COc1cc(S(=O)(=O)Nc2ccccn2)ccc1F	CYP2C9 act 2.1
S=C(Nc1ccccc1)N1CCn2c1nc1ccccc12	none
CCc1nc(NCCc2ccccn2)c2nnn(Cc3ccccc3F)c2n1	CYP2C19 inhib 69, CYP2C9 inhib 67
O=C(/C=C/c1ccc(O)c(O)c1)O[C@H](Cc1ccc(O)c(O)c1)C(=O)O	none (no result: CYP2C9 act, CYP2C19 activ, CYP2C19 inhib, CYP2C9 inhib)
CC(NC(=O)c1ccccc1NC(=O)CSc1nnnn1C)c1ccccc1 (configuration not stated)	CYP2C9 inhib 62
c1ccc(Cn2nnnc2C(c2cccs2)N2CCOCC2)cc1 (configuration not stated)	CYP2C19 inhib 63.0
CCC1CCCCN1C(=O)CSc1nnc(-c2c[nH]c3ccccc23)o1 (configuration not stated)	CYP2C19 inhib 91
CCOc1ccc(C2N(c3ccc(OC)cc3)C(=O)C3CCCN32)cc1OC (configuration not stated)	none
COc1cccc(CN2CCN(c3ncccn3)CC2)c1	CYP2C19 inhib 56
COc1cccc(N2CCN(Cc3cccnc3)CC2)c1	CYP2C19 inhib 67
COCCn1c(CCC(=O)O)nc2c1c(=O)[nH]c(=O)n2CC(C)C	none
CCC(=O)c1ccc(OCC(O)CN2CCN(C(c3ccccc3)c3ccccc3)CC2)cc1 (configuration not stated)	CYP2C9 inhib 67
Cc1ccc(NC(=O)N(Cc2cccnc2)Cc2ccco2)cc1C	CYP2C19 inhib 96, CYP2C9 inhib 78
Cc1cc(-n2nc(C)cc2C)nc(NS(=O)(=O)c2ccccc2)n1	none
CC(CC1C(C#N)=C(N)SC(N)=C1C#N)c1ccccc1 (configuration not stated)	CYP2C19 inhib 92, CYP2C9 inhib 98 (no result: Cav32 inh)
Cc1cccc(N2CCN(C(=O)c3ccc(Cl)c(S(=O)(=O)NCc4ccco4)c3)CC2)c1C	CYP2C9 inhib 76 (no result: Cav32 inh)
Nc1nonc1-c1nc2ccccc2[nH]1	none
COc1ccc(CSc2nnnn2Cc2ccccc2)cc1OC	CYP2C19 inhib 89, CYP2C9 inhib 75
COCCNC(=S)N/N=C(\C)c1ccc(-n2ccnc2)cc1	CYP2C19 inhib 99, CYP2C9 inhib 100
CCn1c(SCC(=O)NCc2ccco2)nnc1-c1cccs1	none
COC(=O)CCC(=O)NC(=S)Nc1cc(Cl)ccc1Cl	CYP2C19 inhib 54, CYP2C9 inhib 53
OCCN(Cc1ccccc1)Cc1ccc(Cl)cc1Cl	CYP2C19 inhib 95, CYP2C9 inhib 57
Cc1cccc(OCc2nc(C#N)c(N3CC(C)CC(C)C3)o2)c1 (configuration not stated)	Cav32 inh -7.3, CYP2C19 inhib 82, CYP2C9 inhib 78
COc1ccc(OC)c(NC(=O)CCC(=O)Nc2nnc(C(F)(F)F)s2)c1	CYP2C9 inhib 73.9
COc1nc2ccccc2c(=O)n1OCC(C)C	CYP2C19 inhib 82 (no result: Cav32 inh)
Cc1ccc(S(=O)(=O)N2CCOCC2)cc1C(=O)OCC(=O)N1CCc2ccccc2C1	CYP2C19 inhib 75, CYP2C9 inhib 78
Cn1c(=O)c2c(ncn2CC(=O)Nc2nc3ccc(F)cc3s2)n(C)c1=O	CYP2C9 inhib 59
COC(=O)c1ccc(C(C(=O)NCc2ccccc2)N(Cc2cccs2)C(=O)c2cnccn2)cc1 (configuration not stated)	none
COc1ccc(S(=O)(=O)N2CCN(CC(=O)Nc3ccc(F)c(F)c3)CC2)cc1	CYP2C9 act 2.2, Cav32 inh -4.93, CYP2C19 inhib 69.5
Cn1c(C(=O)OCC(=O)NCc2cccs2)cc2sccc21	CYP2C19 inhib 51, CYP2C9 inhib 66
NS(=O)(=O)c1ccc(CCNC(=O)c2cccnc2)cc1	none (no result: CYP2C9 act, CYP2C19 activ, CYP2C19 inhib, CYP2C9 inhib)
CC(C)(C)SCCNC(=O)CN(c1ccc(F)c(Cl)c1)S(C)(=O)=O	none
Cc1ccc(NS(=O)(=O)c2ccc(NC(=O)C3CCCO3)cc2)cc1 (configuration not stated)	CYP2C19 inhib 91, CYP2C9 inhib 85
CCOC(=O)c1cc(-c2ccco2)nc2c1c(C)nn2-c1ccccc1	none
COc1cccc(C(=O)N2CCN(C(=O)c3cccc(F)c3)CC2)c1	none (no result: CYP2C9 act, CYP2C19 activ, CYP2C19 inhib, CYP2C9 inhib)
CCC(C)NCc1ccc(C(=O)OC)o1 (configuration not stated)	none
Nn1c(SCC(=O)NCCC2=CCCCC2)nnc1C(F)(F)F	none
CCOc1ccc(CC2c3cc(OCC)c(OCC)cc3CCN2C(=O)c2cc(OC)c(OC)c(OC)c2)cc1OCC (configuration not stated)	CYP2C19 inhib 65, CYP2C9 inhib 60
CC(C)(CNC(=O)c1ccc([N+](=O)[O-])c(Cl)c1)CNC(=O)c1ccc([N+](=O)[O-])c(Cl)c1	none (no result: CYP2C9 act, CYP2C9 inhib)
CC12CN3CC(C)(CN(C1)C3c1ccc(Br)cc1)C2=O (configuration not stated)	none
CCSc1nnc(NC(=O)CSc2ncccn2)s1	none
S=C(Nc1cccc2ccccc12)NN1CCOCC1	CYP2C19 inhib 75, CYP2C9 inhib 81
CN(C)c1ccc(-c2ccc([C@H]3[C@@H]4C=CCC[C@@]4(C)C(=O)N3Cc3ccccc3)c(F)c2)cc1	none (no result: CYP2C9 act, CYP2C19 activ, CYP2C19 inhib, CYP2C9 inhib)
COc1ccc(OCC(=O)Nc2sc3c(c2C(=O)NCC2CCCO2)CCC3)cc1 (configuration not stated)	CYP2C19 inhib 70, CYP2C9 inhib 95
CON/C=C(\C=Nc1ccc(C(F)(F)F)cc1)c1ncc(C(F)(F)F)cc1Cl	none
Cc1ccc(CNC(=O)C2CCCCC2C(=O)O)cc1 (configuration not stated)	none
COc1ccccc1NC(=O)CNC(=O)c1ccccc1C	none
CCCOc1ccc(C(=O)N2CCCC2)cc1OC	none
CCOC(=O)C1=C(N)N(c2ccc(N3CCCCC3)cc2)C(=O)C1	none
Cc1cc(C)c(C2=CC(c3ccccc3)n3ncnc3N2)cc1C (configuration not stated)	none (no result: CYP2C9 act, CYP2C19 activ, CYP2C19 inhib, CYP2C9 inhib)
COc1ccc2[nH]c(=O)c(NC(N)=S)nc2c1	none
CC(=O)Nc1ccc(S(=O)(=O)N2CCN(C(=O)N3CCOCC3)CC2)cc1	none
CCc1nnc(NC(=O)c2ccc(S(=O)(=O)N(CC(C)C)CC(C)C)cc2)o1	none (no result: CYP2C9 act, CYP2C19 activ, CYP2C19 inhib, CYP2C9 inhib)
C=CCOn1c(=O)c(-c2cccs2)[n+]([O-])c2ccccc21	CYP2C19 inhib 57, CYP2C9 inhib 68
Cc1nn(Cc2ccccc2)c(=O)n1N(C)c1ncc(C(F)(F)F)cc1Cl	CYP2C19 inhib 67
Cc1oc(-c2ccccc2)nc1Cn1cccc1C1=NC(c2ccccc2)CO1 (configuration not stated)	Cav32 inh -5.64, CYP2C19 inhib 84.2, CYP2C9 inhib 82.0
Cc1cc(NC(=O)CSc2nnc(CNc3ccc(F)cc3)n2C2CCCCC2)no1	none

Screening data deposited in PubChem by several laboratories.
